AmpC inh detg: AmpC beta-lactamase inhibition with detergent present | Potency, µM (highest dose often 114 µM), inactives show top-dose activity change, negative = inhibition, hits mostly inhibitors | 0.041% of 370,000 active | P00811 | AmpC hydrolysis of nitrocefin, absorbance 480 nm, 0.01% Triton;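 note: 0% = no-compound wells and -100% = no-enzyme wells; nearly all actives have a fitted effect of over 25% in size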
Target sequence (P00811 whole entry, looked up): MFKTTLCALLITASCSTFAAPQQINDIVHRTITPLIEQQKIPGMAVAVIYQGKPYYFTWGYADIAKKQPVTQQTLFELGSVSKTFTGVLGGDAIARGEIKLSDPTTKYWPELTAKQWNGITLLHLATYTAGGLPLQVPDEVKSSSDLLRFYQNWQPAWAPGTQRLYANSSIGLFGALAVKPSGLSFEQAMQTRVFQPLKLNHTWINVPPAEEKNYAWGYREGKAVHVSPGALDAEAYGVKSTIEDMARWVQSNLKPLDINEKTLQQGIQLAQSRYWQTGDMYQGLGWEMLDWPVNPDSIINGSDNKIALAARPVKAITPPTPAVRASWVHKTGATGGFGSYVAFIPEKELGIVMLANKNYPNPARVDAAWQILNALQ
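20 mM phosphate pH 7.0 + 0.01% (detergent screen) or 0.0001% Triton X-100; 5.3 nM AmpC reagent; cpd preinc 15 min RT; nitrocefin (800 uM stock) to start; A480 q20 s × 4 min; Activity was normalised to no-enzyme and no-compound control wells.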
VACV Venus inh: vaccinia inhibition (Venus reporter); Vaccinia virus Venus reporter expression, fluorescence; Potency, µM (doses to about 36.5 µM), for the others: top-dose activity change, negative = inhibition, usual class: inhibitors; 0.46% of 330,000 active; calls by dose curve; tested in A549 cells; note: % is set by controls: 0 for no effect and ±100 for the full control effect; nearly all actives have a fitted effect of over 30% in size
AMA1-RON2 inh: disrupts binding of P. falciparum AMA1 to RON2; AlphaScreen AMA1-biotinylated RON2 peptide binding; Potency, µM (titrated, usually from 58.2 µM), for the others: top-dose activity change, negative = inhibition, actives largely listed as inhibitors; 0.2% of 360,000 active; AID 720542;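 note: 0% = vehicle wells and -100% = peptide control; nearly all actives have a fitted effect of over 45% in size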
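AMA1 (3D7) with his tag at 25 nM final met compounds first, then biotinylated RON2 peptide at 25 nM; detection used donor plus acceptor beads, 10 µg/mL apiece, read by AlphaScreen after 30 min at room temperature.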
SARS PLpro yeast: blocks SARS-CoV papain-like protease in a yeast assay; S. cerevisiae expressing SARS-CoV PLpro, growth rescue; Potency, µM (highest dose often 32.9 µM), inactives show top-dose activity, positive = growth rescue, actives largely listed as activators; 0.19% of 330,000 active; calls by dose curve; note: 0% is about no effect; nearly all actives have a fitted effect of over 55% in size
VACV mCherry inh: vaccinia inhibition (mCherry reporter) | Potency, µM (doses to about 36.5 µM), for inactives: top-dose activity change, negative = inhibition, most hits filed as inhibitors | AID 720579 | 0.63% of 310,000 active | Vaccinia virus mCherry reporter infection, fluorescence; calls by dose curve; tested in A549 cells; note: % is set by controls: 0 for no effect and ±100 for the full control effect; nearly all actives have a fitted effect of over 35% in size
AmpC inh no detg: AmpC beta-lactamase inhibition without detergent; Potency, µM (titrated, usually from 57.1 µM), inactives show top-dose activity change, negative = inhibition, usual class: inhibitors; P00811; 0.52% of 330,000 active; AmpC nitrocefin hydrolysis, absorbance 480 nm, 0.0001% Triton;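 note: plate controls were no compound for no effect and no enzyme for full effect; nearly all actives have a fitted effect of over 20% in size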
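20 mM phosphate pH 7.0 + 0.01% (detergent screen) or 0.0001% Triton X-100; 5.3 nM AmpC reagent; cpd preinc 15 min RT; nitrocefin (800 uM stock) to start; A480 q20 s × 4 min; Activity was normalised to no-enzyme and no-compound control wells.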
* hit, by the source's call; i = inactive; ? = inconclusive; / = no result shown; [ ] = dose if it differs, or a comment. Most compounds without a hit are left out; they make up all but 1.3% or so of the library. Unless noted, calls come from the whole dose curve; as a rule, active = well fitted curve in the direction sought with a large enough effect; inconclusive = small, poorly fitted or top-dose-only effect, or another doubt; inactive = no such curve, though single readings can be large; an effect the other way counts as inactive or inconclusive. Potency is the fitted concentration of half-maximal effect.

SMILES	AmpC inh detg	VACV Venus inh	AMA1-RON2 inh	SARS PLpro yeast	VACV mCherry inh	AmpC inh no detg
CC(C)(C)OC(=O)N[C@@H](Cc1ccccc1)c1nnc(S(=O)(=O)Cc2cccc(F)c2)o1	25µM*	?	12%	-44%	/	-56%
C=C(C(=O)c1ccccc1)C(NC(C)(C)C)c1ccccc1 (stereo not given)	/	?	-1%	/	18µM*	/
Cc1ccc(S(=O)(=O)C2(C(=O)Nc3cccc(F)c3)CC2)cc1	?	-2%	6%	1%	i	2.8µM*
O=C(Nc1cc(Sc2nc3ccccc3s2)cc([N+](=O)[O-])c1)c1ccccc1	-14%	?	-9%	13%	?	13µM*
CN(C)C(=O)N1CCN(C(=O)c2ccco2)CC1	-13%	7%	3%	-2%	-2%	28µM*
O=C(COC(=O)Cc1cn2ccsc2n1)NCc1ccc2c(c1)OCO2	-13%	-10%	4%	-1%	-19%	-12%
OC1=C(O)c2nc3ccccc3nc21	1%	/	1%	3%	/	-7%
CCOc1ccc(NC2=C(OC)C(=O)c3ccccc3C2=O)cc1	-1%	3%	8.9µM*	-21%	0%	-21%
COc1ccc(C(=O)Cn2c(NCCCO)nc3ccccc32)cc1	/	-1%	3%	/	-21%	/
Cc1ccc2c(c1)-c1onc(C(=O)N3CCN(c4cc(C)ccc4C)CC3)c1CO2	5%	0%	/	/	5%	/
CCCn1c(N)c(C(=O)CSc2nc3ccccc3s2)c(=O)[nH]c1=O	2%	-15%	-3%	-3%	11µM*	-28%
Cn1c(SCC(=O)Nc2ccc(F)cc2F)nnc1-c1cccnc1	?	/	3%	16%	/	0.32µM*
Cc1cc(C(=O)CSc2nnnn2-c2ccccc2)c(C)n1-c1ccc2c(c1)OCO2	4%	-13%	-26%	7%	-12%	-42%
Nc1ccccc1N=Nc1ccccc1N	2%	-27%	32µM*	-15%	-23%	-23%
CC(C)n1cnc2c(Nc3cccc(F)c3)nc(NCCO)nc21	3%	?	14%	8%	?	-24%
C=CCC[C@H](Cc1ccc(F)cc1)C(=O)OC[C@H](Cc1c[nH]c2ccccc12)NC(=O)[C@@H](CC=C)CC(=O)N[C@H](CO)Cc1ccccc1	/	11µM*	-3%	-2%	-29%	105%
COc1cc2c(cc1N)-c1ccc(N)cc1C2	/	-11%	4µM*	/	i	/
CCC[C@H]1CN(c2ccccc2)C(=O)[C@@H]1CC(=O)NC	/	-14%	-5%	/	-23%	/
Cc1nc2sccn2c1CN1CCOc2ccc(CN3CCN(c4ccc(F)cc4)CC3)cc2C1	/	-22%	/	/	-21%	/
Cc1onc(-c2ccccc2)c1C(=O)NC(=S)NNC(=O)c1cc(-c2ccc(F)cc2)n[nH]1	2%	-6%[7.34 µM]	85%	26%	-5%[7.34 µM]	2µM*
NS(=O)(=O)c1ccc(N/N=C2/CCCCC2C2CCCCC2)c([N+](=O)[O-])c1 (stereo not given)	-8%	16µM*	-30%	-58%	20µM*	-29%
Cc1ccc(NC(=O)C2C(c3ccccc3)C2(Cl)Cl)c(C)c1 (stereo not given)	-1%	/	4%	-27%	/	28µM*
Cc1ccc(NC(=O)Cn2c(O)c(N=NC(N)=S)c3ccccc32)cc1	-3%	0.28µM*	38%	-2%	?	-39%
O=c1cc2oc3cc(O)c(O)cc3c(-c3ccccc3O)c-2cc1O	1%	i	1.1µM*	5%	320%	16µM*
S=c1ncc2n[nH]nc2[nH]1	/	-6%	/	/	22%	/
SMILES	AmpC inh detg	VACV Venus inh	AMA1-RON2 inh	SARS PLpro yeast	VACV mCherry inh	AmpC inh no detg
c1ccc(COc2ncnc3c2ncn3CCCNCC(c2ccccc2)c2ccccc2)cc1	/	14µM*	-22%	/	?	/
Cc1cc(C)n2nc(S(=O)(=O)N(CC(C)C)CC(C)C)nc2n1	?	-3%	1%	-4%	-11%	10µM*
O=C(Nc1sc2c(c1C(=O)Nc1ccc(Cl)cc1)CCCC2)c1cccs1	10%	?	/	/	13µM*	/
COc1ccc(C=C(C(=O)c2ccccc2)C(=O)c2ccccc2)cc1	/	-5%	126%	/	i	/
C=C1CCC[C@]2(C)C[C@H]3OC(=O)C(CN[C@@H](C)c4ccccc4)[C@H]3CC12 (stereo not given in full)	-11%	?	2%	1%	?	2%
Cn1cccc1/C=N/N1CCN(Cc2cccc3ccccc23)CC1	5%	-12%	20µM*	8%	i	41%
COc1cccc(NC(=S)N(CCc2c(C)[nH]c3ccc(C)cc23)Cc2cccs2)c1	-5%	?	19%	-3%	?	0%
Cc1ccc(OCCNC(=O)CCNS(=O)(=O)c2ccc(C)cc2)cc1	?	-26%	-6%	-3%	-16%	14%
COc1ccc(C(=O)NC(c2ccccc2Cl)c2cc(Cl)c3cccnc3c2O)cc1 (stereo not given)	-1%	-12%[7.34 µM]	/	/	-15%[7.34 µM]	/
O=C(COc1ccccc1C(=O)Nc1cccc([N+](=O)[O-])c1)Nc1ccc(Br)cc1	/	-14%	/	/	?	/
COc1cc(CN2CCc3nnc(C(NS(C)(=O)=O)C(C)C)n3CC2)ccc1F (stereo not given)	/	-1%	/	/	1%	/
O=C(NCCC1CCCCN1S(=O)(=O)c1ccccc1)C(=O)NCc1ccccc1F (stereo not given)	-5%	-14%	-9%	-7%	-23%	-14%
CC[C@@H](C)[C@@H](N)C1=N[C@H](C(=O)N[C@@H](CC(C)C)C(=O)N[C@@H](CCC(=O)O)C(=O)N[C@@H](C(=O)N[C@@H]2CCCCNC(=O)[C@@H](CC(N)=O)NC(=O)[C@@H](CC(=O)O)NC(=O)[C@@H](Cc3cnc[nH]3)NC(=O)[C@@H](Cc3ccccc3)NC(=O)[C@@H]([C@H](C)CC)NC(=O)[C@@H](CCCN)NC2=O)[C@@H](C)CC)CS1	/	?	/	/	i	/
COC(=O)c1c[nH]c2c1-c1cc(C(=O)OCc3ccccc3)n(S(=O)(=O)c3ccc(C)cc3)c1C(=O)C2=O	/	2.2µM*	-8%	/	?	/
O=C(Nc1nc2ccccc2s1)c1ccc([N+](=O)[O-])o1	-9%	/	-4%	-1%	/	-21%
COc1ccc(OC)c(-c2csc(NC(=O)COC(=O)c3ccc(NC(=O)CC#N)cc3)n2)c1	?	/	23%	1%	/	25µM*
O=C(NCc1cccnc1)c1cnn(-c2ncc3c(n2)-c2ccccc2CCC3)c1C1CC1	/	-9%	/	/	-16%	/
CC(=O)NC(Cc1ccc(O)cc1)C(=O)NCC(N)C(=O)c1ccccc1 (stereo not given)	/	-14%	/	/	-22%	/
O=C(NCC1Cc2cccc(-c3cnccn3)c2O1)c1ccc(F)c(Cl)c1 (stereo not given)	/	-4%	/	/	-10%	/
